According to PubChem BioAssay AID602292 (National Center for Advancing Translational Sciences (NCATS), 2012):
Screen size: about 1,300 compounds; about 380 (29%) were called active. Roughly 37% stayed inconclusive and do not appear here. The list shows a part of the results. A number with no mark means an inactive call. Calls follow the shape of the dose curve; as a rule, active = well fitted inhibition curve with a large enough effect; inconclusive = small, poorly fitted or top-dose-only effect; inactive = flat fitted curve, though single readings scatter.

These compounds were tested against Thyrotropin receptor (Homo sapiens) (UniProt P16473) (assay: qHTS for antagonists of the Thyroid Stimulation Hormone Receptor: Hit Validation in Primary Screen). Conditions: TSHR-expressing cells, cAMP antagonist mode; series mostly up to 58 µM; activity change, negative = inhibition: at the top concentration.
Source text: The thyroid-stimulating hormone receptor (TSHR) is a member of the 7 trans-membrane-spanning receptor (7TMR) family of cell surface receptors. TSHR-mediated hyperthyroidism is important in thyroid pathology. The development of small molecule antagonists of TSHR may lead to therapeutic approaches for TSHR-mediated hyperthyroidism caused by constitutively activating mutations or stimulating auto-antibodies associated with Graves' disease. Graves' disease is the leading cause of hyperthyroidism and is caused by autoantibodies that stimulate TSHR (TsAbs) causing thyroid growth and unregulated overproduction of thyroid hormones and existing treatments have liabilities (agranulocytosis). In addition, TSHRs are known to be expressed in multiple extrathyroidal tissues including bone, brain, kidney, testis, fat and cells of the immune system but the role of the TSHR in these tissues is not clear. Therefore, TSHR antagonists/inverse agonists could be used as probes of extrathyroidal TSHR function. Finally, TSHR inverse agonists, which are a subclass of antagonists that inhibit agonist-independent (or basal or constitutive) TSHR signaling, could be used to inhibit TSH-independent signaling in patients with recurrent or metastatic thyroid cancer who are receiving thyroid hormone to suppress TSH.
In collaboration between scientist from the NCGC and the NIDDK, a miniaturized HTRF high-throughput screen was developed. It's a cell based assay, where an anti cAMP antibody contains a fluorescent cryptate tag (excitation 337 nm; emission 620 nm) and the acceptor is cAMP-d2 (excitation 620 nm; emission 665 nm). When antibody and cAMP-d2 interact and are excited by a 337 nm light, a FRET occurs resulting in emission at 665 nm. The assay is competition between cAMP-d2 and cAMP (from the cell lysate). The homogeneous protocol allows for one step dispense after stimulation that is automation friendly. This is a hit validation assay using the primary screen format.
NIH Chemical Genomics Center [NCGC]
NIH Molecular Libraries Probe Centers Network [MLPCN]
Assay Provider: Marvin Gershengorn, NIDDK
1. 3ul of 200 TSHR freshly harvested cells/well are dispensed into a 1536 TC-treated white solid bottom plate.
2. Through pintool addition, 23nl of compounds and control in 100% DMSO are added to the plate.
3. Then 1ul of EC80 TSH (4nM final) is added to the plate.
4. Assay is incubated at 37 deg C for 2 hours.
5. 2ul of cAMP antibody diluted 1:20 in lysis buffer is added.
6. Immediately following, 2ul of d2 diluted 1:20 in HBSS is added seperately.
7. The assay is incubated for 30 minutes at ambient room temperature.
8. The result is obtained by using a ViewLux read-out with HTRF settings.
% is scaled to controls: 0 for no effect and ±100 for the full control effect; potency is read from the fitted curve at half-maximal effect.
Also: nearly all actives have a fitted effect of over 80% in size.
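For activity change, negative = inhibition in this document: cells stimulated with TSH at EC80 of 4 nM during compound exposure; cAMP by competitive HTRF where cellular cAMP lowers the 665 nm FRET signal.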

Thyrotropin receptor (Homo sapiens), sequence (P16473 whole entry, looked up): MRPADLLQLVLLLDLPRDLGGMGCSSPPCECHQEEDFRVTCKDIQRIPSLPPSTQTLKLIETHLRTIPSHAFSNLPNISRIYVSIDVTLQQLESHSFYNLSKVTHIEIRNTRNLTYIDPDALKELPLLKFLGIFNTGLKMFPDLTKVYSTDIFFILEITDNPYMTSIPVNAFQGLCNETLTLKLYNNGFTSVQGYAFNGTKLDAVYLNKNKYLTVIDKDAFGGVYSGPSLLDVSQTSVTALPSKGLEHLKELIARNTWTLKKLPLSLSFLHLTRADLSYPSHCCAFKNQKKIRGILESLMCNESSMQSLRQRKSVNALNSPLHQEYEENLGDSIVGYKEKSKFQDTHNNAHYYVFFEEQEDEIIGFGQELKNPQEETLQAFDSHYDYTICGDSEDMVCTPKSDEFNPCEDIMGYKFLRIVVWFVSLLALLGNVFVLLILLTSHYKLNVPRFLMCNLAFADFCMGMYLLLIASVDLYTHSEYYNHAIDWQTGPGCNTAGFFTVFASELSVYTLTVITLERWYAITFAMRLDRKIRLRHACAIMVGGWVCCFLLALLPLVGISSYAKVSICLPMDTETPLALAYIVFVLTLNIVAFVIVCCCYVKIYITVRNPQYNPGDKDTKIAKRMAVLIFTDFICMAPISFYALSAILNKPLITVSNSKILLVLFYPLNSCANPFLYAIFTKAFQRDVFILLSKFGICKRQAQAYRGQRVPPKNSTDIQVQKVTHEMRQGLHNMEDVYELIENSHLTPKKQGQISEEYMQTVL

Row | Compound | Potency | activity change, negative = inhibition
1 | COc1cc(/C=C/C(=O)c2ccc(NS(=O)(=O)c3ccc(C)cc3)cc2)ccc1OC(F)F | – | -7.78%
2 | COc1ccc(-c2csc(/C(C#N)=C\c3ccc(O)c([N+](=O)[O-])c3)n2)cc1OC | 1.9 µM (active) | –
3 | N#Cc1ccc(C(=O)Nc2nc(-c3cccs3)c(C(=O)C(F)(F)F)s2)cc1 | 6.01 µM (active) | –
4 | Cc1ccc(-n2c(Cl)c(Cl)nc(Cl)c2=O)cc1 | 26.9 µM (active) | –
5 | O=C(Nc1cccc2ccccc12)c1ccccc1 | – | -10.5%
6 | O=C1NC(=S)SC1=C1CCCCCC1 | 30.1 µM (active) | –
7 | CN(C)c1ccc(/C=C/c2ccc3c4ccccc4ccc3[n+]2-c2ccccc2)cc1 | 23.9 µM (active) | –
8 | COCCCn1c(=O)c2sccc2n(Cc2cccc(C)c2)c1=O | – | -8.56%
9 | COc1ccc(CNCc2cc(C)c(OC)cc2C)c(OC)c1 | – | -2.56%
10 | O=C(N[C@H]1C/C=C\C(c2cccc(F)c2)N(Cc2ccccc2)C(=O)C1)OCC1c2ccccc2-c2ccccc21 (stereo partly drawn) | – | -5.96%
11 | O=C1C(SCCO)=C(SCCO)C(=O)c2ccccc21 | 3.38 µM (active) | –
12 | N#Cc1ccc(NC(=O)Nc2ccc(Cl)cc2)cc1 | 7.57 µM (active) | –
13 | COc1ccc(/C=C/C(=O)N2CCN(C)CC2)cc1OC | – | -1.93%
14 | Cc1nn(S(=O)(=O)c2ccc(F)cc2)c(C)c1S(=O)(=O)N1CCOCC1 | – | -8.56%
15 | c1ccc(CNc2ncnc3scc(-c4cccs4)c23)nc1 | 21.3 µM (active) | –
16 | CC(C)(C)C(=O)NC(=S)NNC(=O)c1ccc(-c2ccccc2)cc1 | – | -18.8%
17 | C=CCN(c1ccccc1)S(=O)(=O)c1ccc2[nH]cc(C(=O)NCCOC)c(=O)c2c1 | – | -10.1%
18 | Cc1cc(C)c(S(=O)(=O)c2c(C)cccc2C)c(Cl)n1 | 23.9 µM (active) | –
19 | COc1ccc(NS(=O)(=O)c2cc(NC(=O)/C=C/c3cc(OC)ccc3OC)ccc2N2CCCCC2)cc1 | – | -12.9%
20 | O=C(COCc1cc(-c2cccs2)on1)NC1CCCCC1 | – | -10.5%
21 | N#CC1=C(C2CC2)CC(c2ccccc2)C(C#N)=C1N (stereo not drawn) | – | -3.77%
22 | CCOC(=O)C1C(c2cc(OC)c(OC)c(OC)c2)NC(=S)NC1(O)C(F)(F)F (stereo not drawn) | – | -3.72%
23 | COc1ccc(-c2nnc(CSc3nc4ccccc4c(=O)n3CC3CCCO3)o2)cc1OC (stereo not drawn) | – | -0.893%
24 | COc1ccc(-n2nc(C(=O)NCC(=O)Nc3cc(OC)c(OC)c(OC)c3)c3ccccc3c2=O)cc1OC | – | -8.07%

Row | Compound | Potency | activity change, negative = inhibition
25 | COC(=O)C1C(=O)NC(SC)=C(C#N)C1c1ccccc1 (stereo not drawn) | – | -3.77%
26 | Cc1ccc(NC(=O)c2cccc(OCc3c(C)noc3C)c2)cc1S(=O)(=O)Nc1ccccc1Cl | – | -8.07%
27 | Cc1noc(C)c1COc1ccccc1C(=O)N(C)Cc1ccc(C(C)(C)C)cc1 | 30.1 µM (active) | –
28 | CCc1ccc(-c2nnn(CCC(=O)OC)n2)cc1 | – | -0.749%
29 | O=C(O)c1ccc(Cl)cc1Nc1nc2cc(Cl)ccc2o1 | 26.9 µM (active) | –
30 | N#CC(C#N)=NNc1ccc(S(=O)(=O)N2CCCCC2)cc1 | 3.01 µM (active) | –
31 | Cc1cc(C)c(C2=NOC3C4CCC(C4)C23)c(C)c1 (stereo not drawn) | – | -7.2%
32 | N#Cc1ccc(Nc2nc(-c3ccc(O)cc3O)cs2)cc1C(F)(F)F | 23.9 µM (active) | –
33 | CCOP(=O)(Cc1ccc(C(C)(C)CC(C)=O)o1)OCC | – | 2.1%
34 | CC[n+]1ccc(/C=C/c2ccc(N(C)C)cc2)c2ccccc21 | 26.9 µM (active) | –
35 | Cc1sc2ncnc(N3CCN(CCOc4ccc(Cl)cc4)CC3)c2c1C | 19 µM (active) | –
36 | COC(=O)c1cc(=O)n(-c2c(Cl)cc(C(F)(F)F)cc2Cl)[nH]1 | – | -7.03%
37 | CCN(C(=O)c1cc2c(=O)n3ccccc3nc2n1C)C1CCCCC1 | – | -7.38%
38 | Cc1ncsc1CCOC(=O)C1C2CC3CC(C2)CC1C3 (stereo not drawn) | 30.1 µM (active) | –
39 | Cc1nn(Cc2ccccc2)c(C)c1NC(=O)c1noc2c1CCc1ccccc1-2 | 37.9 µM (active) | –
40 | CN1C(=O)/C(=C/c2ccc(OCc3ccccc3F)cc2)NC1=S | – | -0.922%
41 | COc1ccc(CNC(=O)CCS(=O)(=O)c2cc3c(cc2Cl)NC(=O)CO3)cc1 | – | -4.93%
42 | Cc1cc(C)cc(N=C2NC(=O)CS2)c1 | – | -5.01%
43 | CCCn1nnc(NC(=O)C(C)Oc2ccc(Cl)cc2Cl)n1 (stereo not drawn) | – | 1.58%
44 | O=C(NCc1ccc(F)cc1)c1ccncc1 | – | -3.08%
45 | CC(C)(C)c1ccc(C(=O)CC(Sc2ccc(Cl)cc2)C(=O)O)cc1 (stereo not drawn) | 37.9 µM (active) | –
46 | CC(NC(=O)c1cc(=O)[nH]c2ccccc12)c1ccc(F)cc1F (stereo not drawn) | – | -4.26%
47 | Cc1ccc(S(=O)(=O)c2c(C(=O)c3ccccc3)cnc3cc4c(cc23)OCCO4)cc1 | – | -10.4%
48 | Cc1ccc(CS(=O)(=O)c2ncc(Cl)c(C(=O)Nc3nnc(C(C)C)s3)n2)cc1 | 23.9 µM (active) | –
